Measured values as given in PubChem BioAssay AID2284059 (EPA ToxCast).
Calls of active or inactive are those of the source. The calls were made as follows: active = hit-call score of the fitted dose curve at least 0.9, where 1 is the maximum; inactive = score below 0.9.

Target: CYP2E1, CYP2E1 (gene 1571) (UniProt P05181)
Experiment: ERF_FR_ADME_hCYP2E1: Eurofins (ERF) CYP450-related Enzyme Activity (ADME) Assay for CYP2E1
Procedure: ERF_FR_ADME_hCYP2E1 is a biochemical, single-readout assay that uses extracted gene-proteins in a cell-free assay. Measurements were taken 0.16 hour after chemical dosing in a 96-well plate. See CYP2E1 inhibition (recombinant, EC substrate).ERF_FR_ADME_hCYP2E1 is an assay component calculated from the ERF_FR_ADME_hCYP2E1 assay. It is designed to measure enzyme activity using a type of enzyme reporter as detected by peak area response of 6-hydroxychlorzoxazone with HPLC-MS/MS technology.Data from the assay component ERF_FR_ADME_hCYP2E1 was analyzed at the assay endpoint, ERF_FR_ADME_hCYP2E1, in the positive analysis fitting direction relative to acetonitrile as the negative control and baseline of activity. Using a type of enzyme reporter, loss-of-signal activity can be used to understand changes in enzymatic activity as they relate to gene CYP2E1. To generalize the intended target to other relatable targets, this assay endpoint is annotated to the cyp intended target family, where the subfamily is steroidogenesis-related.
Assay is performed using 20 uM chlorzoxazone, cells are pre-incubated for 5 minutes, and then 10 minutes incubation with NADPH at 37C.

Sequence of CYP2E1, CYP2E1 (gene 1571) (P05181 whole entry, looked up): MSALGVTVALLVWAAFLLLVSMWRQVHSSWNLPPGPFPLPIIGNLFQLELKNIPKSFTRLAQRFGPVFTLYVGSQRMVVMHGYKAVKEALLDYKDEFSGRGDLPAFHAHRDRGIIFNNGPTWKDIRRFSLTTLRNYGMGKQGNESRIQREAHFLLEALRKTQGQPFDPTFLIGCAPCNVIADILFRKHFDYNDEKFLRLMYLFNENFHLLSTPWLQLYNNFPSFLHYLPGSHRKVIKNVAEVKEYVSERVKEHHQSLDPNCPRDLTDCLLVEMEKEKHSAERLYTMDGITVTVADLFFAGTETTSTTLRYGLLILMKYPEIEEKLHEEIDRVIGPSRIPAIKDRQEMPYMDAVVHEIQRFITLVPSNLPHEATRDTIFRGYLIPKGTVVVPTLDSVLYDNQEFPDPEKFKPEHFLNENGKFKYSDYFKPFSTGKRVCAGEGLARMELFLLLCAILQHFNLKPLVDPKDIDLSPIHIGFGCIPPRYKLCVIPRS

AC50, active:
O=C(/C=C/c1ccc(O)cc1)CC(=O)/C=C/c1ccc(O)cc1 1.15 µM
COc1cc(CCC(=O)CC(=O)CCc2ccc(O)c(OC)c2)ccc1O 1.24 µM
COc1cc(/C=C/C(=O)CC(=O)/C=C/c2ccc(O)c(OC)c2)ccc1O 1.08 µM
